Experiments:
[1] = target: T1, Inhibitor of nuclear factor kappa-B kinase subunit epsilon (Homo sapiens) (UniProt Q14164); details: at 1 µM;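 also: reported values are averaged percent inhibition figures against human IKKε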
T1 sequence (whole entry): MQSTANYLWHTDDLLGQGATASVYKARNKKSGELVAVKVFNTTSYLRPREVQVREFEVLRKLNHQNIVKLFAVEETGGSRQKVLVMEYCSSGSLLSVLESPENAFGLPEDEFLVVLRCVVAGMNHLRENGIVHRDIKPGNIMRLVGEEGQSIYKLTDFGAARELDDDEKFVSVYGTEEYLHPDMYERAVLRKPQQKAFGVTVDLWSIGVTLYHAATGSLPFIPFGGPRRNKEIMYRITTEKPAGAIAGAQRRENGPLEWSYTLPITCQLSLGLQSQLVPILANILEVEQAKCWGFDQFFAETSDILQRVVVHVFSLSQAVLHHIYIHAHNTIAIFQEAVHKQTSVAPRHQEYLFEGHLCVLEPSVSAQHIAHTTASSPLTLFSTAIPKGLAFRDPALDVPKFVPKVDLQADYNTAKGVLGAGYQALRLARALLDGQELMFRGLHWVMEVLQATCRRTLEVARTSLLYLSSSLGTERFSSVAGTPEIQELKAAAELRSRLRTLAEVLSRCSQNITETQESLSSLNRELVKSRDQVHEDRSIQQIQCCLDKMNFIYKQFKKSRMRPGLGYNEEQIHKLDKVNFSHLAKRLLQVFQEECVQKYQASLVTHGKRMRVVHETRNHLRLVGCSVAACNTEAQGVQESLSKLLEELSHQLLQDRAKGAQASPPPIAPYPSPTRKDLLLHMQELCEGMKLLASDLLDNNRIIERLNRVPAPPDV

[2] = target: T2, Serine/threonine-protein kinase Nek1 (Homo sapiens) (UniProt Q96PY6); details: at 0.1 µM
T2 sequence (whole entry): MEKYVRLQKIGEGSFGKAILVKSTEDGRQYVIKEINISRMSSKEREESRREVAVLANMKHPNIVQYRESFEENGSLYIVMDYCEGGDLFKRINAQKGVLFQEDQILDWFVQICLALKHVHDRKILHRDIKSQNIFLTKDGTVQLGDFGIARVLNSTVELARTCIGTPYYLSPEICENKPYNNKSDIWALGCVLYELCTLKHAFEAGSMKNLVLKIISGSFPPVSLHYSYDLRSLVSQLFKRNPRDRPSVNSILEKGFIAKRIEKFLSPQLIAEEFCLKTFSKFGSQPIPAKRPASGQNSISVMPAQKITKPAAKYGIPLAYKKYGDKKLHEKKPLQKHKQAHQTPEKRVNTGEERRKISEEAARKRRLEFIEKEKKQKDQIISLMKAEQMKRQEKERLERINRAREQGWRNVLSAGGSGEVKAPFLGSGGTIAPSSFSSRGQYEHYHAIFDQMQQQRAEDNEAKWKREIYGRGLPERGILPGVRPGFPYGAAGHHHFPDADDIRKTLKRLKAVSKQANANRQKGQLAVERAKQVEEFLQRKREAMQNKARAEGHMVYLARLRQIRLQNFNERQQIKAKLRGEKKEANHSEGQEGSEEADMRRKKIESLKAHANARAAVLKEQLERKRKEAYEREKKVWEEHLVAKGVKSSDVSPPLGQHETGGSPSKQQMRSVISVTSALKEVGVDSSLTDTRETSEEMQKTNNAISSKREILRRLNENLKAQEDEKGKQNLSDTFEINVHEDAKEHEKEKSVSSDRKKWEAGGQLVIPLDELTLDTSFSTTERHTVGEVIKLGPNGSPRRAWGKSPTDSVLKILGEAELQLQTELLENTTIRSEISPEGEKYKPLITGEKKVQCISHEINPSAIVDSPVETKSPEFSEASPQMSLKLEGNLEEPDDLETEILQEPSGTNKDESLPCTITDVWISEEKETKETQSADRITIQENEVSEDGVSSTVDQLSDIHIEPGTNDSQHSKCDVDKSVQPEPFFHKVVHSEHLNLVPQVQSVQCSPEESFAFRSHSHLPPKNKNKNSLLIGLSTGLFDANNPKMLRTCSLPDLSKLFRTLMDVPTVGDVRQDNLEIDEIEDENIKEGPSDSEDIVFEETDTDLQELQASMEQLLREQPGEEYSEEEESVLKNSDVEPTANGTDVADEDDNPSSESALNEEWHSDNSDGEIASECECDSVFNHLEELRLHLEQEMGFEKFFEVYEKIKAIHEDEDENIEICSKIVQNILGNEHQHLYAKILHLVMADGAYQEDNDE

[3] = target: T2, Serine/threonine-protein kinase Nek1 (Homo sapiens); details: at 1 µM
[4] = target: T3, Serine/threonine-protein kinase Nek2 (Homo sapiens) (UniProt P51955); details: at 0.1 µM
T3 sequence (whole entry): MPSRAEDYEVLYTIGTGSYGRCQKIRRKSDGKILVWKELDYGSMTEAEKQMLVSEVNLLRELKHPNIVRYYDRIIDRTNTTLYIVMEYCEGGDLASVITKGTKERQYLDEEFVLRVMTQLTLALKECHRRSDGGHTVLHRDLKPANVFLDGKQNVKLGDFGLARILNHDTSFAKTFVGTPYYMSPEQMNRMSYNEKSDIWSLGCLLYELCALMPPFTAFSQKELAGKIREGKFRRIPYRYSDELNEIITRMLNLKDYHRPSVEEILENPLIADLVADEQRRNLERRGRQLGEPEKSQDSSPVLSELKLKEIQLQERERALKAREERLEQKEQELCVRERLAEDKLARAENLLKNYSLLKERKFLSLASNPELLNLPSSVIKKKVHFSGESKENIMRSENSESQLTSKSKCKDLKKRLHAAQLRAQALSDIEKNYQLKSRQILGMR

[5] = target: T3, Serine/threonine-protein kinase Nek2 (Homo sapiens); details: at 1 µM
[6] = target: Serine/threonine-protein kinase Nek6 (Homo sapiens) (UniProt Q9HC98); details: at 0.1 µM
[7] = target: Serine/threonine-protein kinase Nek6 (Homo sapiens) (UniProt Q9HC98); details: at 1 µM
[8] = target: Serine/threonine-protein kinase Nek7 (Homo sapiens) (UniProt Q8TDX7); details: at 0.1 µM
[9] = target: Serine/threonine-protein kinase Nek7 (Homo sapiens) (UniProt Q8TDX7); details: at 1 µM
[10] = target: T4, Serine/threonine-protein kinase Nek9 (Homo sapiens) (UniProt Q8TD19); details: at 0.1 µM;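 also: reported value is the mean percent inhibition of NEK9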
T4 sequence (whole entry): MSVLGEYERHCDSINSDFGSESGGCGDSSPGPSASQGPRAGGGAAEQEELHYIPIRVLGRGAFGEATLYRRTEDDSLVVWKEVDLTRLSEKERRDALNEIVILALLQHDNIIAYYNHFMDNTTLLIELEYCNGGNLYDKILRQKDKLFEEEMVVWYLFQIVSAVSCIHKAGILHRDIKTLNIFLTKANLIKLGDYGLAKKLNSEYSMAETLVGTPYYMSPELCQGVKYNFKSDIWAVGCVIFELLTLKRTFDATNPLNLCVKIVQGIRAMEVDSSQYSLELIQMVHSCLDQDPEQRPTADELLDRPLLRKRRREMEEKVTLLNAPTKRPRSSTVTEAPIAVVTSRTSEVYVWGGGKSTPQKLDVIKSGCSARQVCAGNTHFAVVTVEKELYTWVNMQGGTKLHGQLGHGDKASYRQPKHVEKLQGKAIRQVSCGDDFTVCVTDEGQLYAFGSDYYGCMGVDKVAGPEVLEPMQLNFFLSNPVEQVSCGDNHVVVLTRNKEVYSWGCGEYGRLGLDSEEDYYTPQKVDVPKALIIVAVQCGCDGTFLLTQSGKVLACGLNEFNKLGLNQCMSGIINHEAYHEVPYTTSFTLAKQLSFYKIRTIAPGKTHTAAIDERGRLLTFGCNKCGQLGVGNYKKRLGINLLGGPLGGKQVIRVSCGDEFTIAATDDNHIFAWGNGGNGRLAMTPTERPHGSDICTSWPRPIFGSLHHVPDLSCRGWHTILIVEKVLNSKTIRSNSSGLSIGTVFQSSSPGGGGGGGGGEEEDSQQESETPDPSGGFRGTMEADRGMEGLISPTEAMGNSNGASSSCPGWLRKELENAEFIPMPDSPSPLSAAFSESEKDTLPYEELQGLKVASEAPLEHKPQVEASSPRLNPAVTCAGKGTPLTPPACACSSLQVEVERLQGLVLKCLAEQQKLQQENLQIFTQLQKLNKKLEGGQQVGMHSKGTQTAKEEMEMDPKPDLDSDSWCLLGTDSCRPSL

Serine/threonine-protein kinase Nek7 (Homo sapiens), sequence (Q8TDX7 whole entry, looked up): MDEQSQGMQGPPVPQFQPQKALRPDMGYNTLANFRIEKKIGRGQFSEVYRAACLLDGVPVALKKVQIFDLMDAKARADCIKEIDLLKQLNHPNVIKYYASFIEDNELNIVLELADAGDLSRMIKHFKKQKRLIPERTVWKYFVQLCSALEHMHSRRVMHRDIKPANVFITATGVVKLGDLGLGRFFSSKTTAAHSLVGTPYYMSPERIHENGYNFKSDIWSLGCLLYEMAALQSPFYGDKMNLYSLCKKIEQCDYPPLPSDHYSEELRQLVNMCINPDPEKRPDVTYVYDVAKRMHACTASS
Serine/threonine-protein kinase Nek6 (Homo sapiens), sequence (Q9HC98 whole entry): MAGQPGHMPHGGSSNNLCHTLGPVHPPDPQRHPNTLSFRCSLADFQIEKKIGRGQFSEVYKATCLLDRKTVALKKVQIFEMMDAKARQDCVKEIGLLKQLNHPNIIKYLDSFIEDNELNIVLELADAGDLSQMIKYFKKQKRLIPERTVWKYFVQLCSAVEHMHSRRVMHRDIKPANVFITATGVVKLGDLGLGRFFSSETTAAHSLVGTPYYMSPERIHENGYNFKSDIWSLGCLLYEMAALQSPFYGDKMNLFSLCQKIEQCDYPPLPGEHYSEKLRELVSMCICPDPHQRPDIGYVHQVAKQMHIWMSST

Question: How did the inhibition [1] turn out when CCN1CCC(CC(=O)Nc2n[nH]c3nc(-c4cccs4)c(Br)cc23)CC1 was run?
Answer: -3.61%

Question: And the inhibition [2]?
Answer: -1.51%

Question: And the inhibition [3]?
Answer: 0.77%

Question: What about the inhibition [4] of the same molecule?
Answer: -1.87%

Question: And the inhibition [5]?
Answer: -2.3%

Question: And the inhibition [6]?
Answer: -1.1%

Question: And the inhibition [7]?
Answer: -2.19%

Question: What about the inhibition [8] of the same molecule?
Answer: 0.31%

Question: And the inhibition [9]?
Answer: -4.11%

Question: And the inhibition [10]?
Answer: 0.24%

— ChEMBL document CHEMBL1961873, “Compounds: GSK PKIS; Assays: Nanosyn kinase panel” (2012)
